Measured values as given in PubChem BioAssay (NCI).
The panel holds about 83,000 compounds, 20% with a hit somewhere; the sample as a whole holds those more often.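 Cell lines were cultured in 96-well plates, exposed to a single compound concentration, and assessed for percent growth 48 hours later.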 Activity calls are given as the source filed them. The calls were made as follows: active = growth percent below 10; inactive = the rest.

system: MCF7 breast; assay: NCI-60 one-dose screen, 48 h (100 = growth as untreated, 0 = no growth, -100 = all killed); details: 10 µM unless noted

SMILES | growth
O=C(Nc1ccc(NCCN2CCOCC2)nc1)c1ccc([N+](=O)[O-])cc1 | 89.2% (inactive)
COc1cc(-c2ncn(/C=C\C(=O)OC(C)C)n2)cc(C(F)(F)F)c1 | -24.5% (active)
O=C(NNC(=O)N1c2ccccc2C=Cc2ccccc21)c1ccccc1 | 95.6% (inactive)
CC(C)(C)n1cc(-c2ccnc(NCCNS(=O)(=O)c3ccc(Cl)cc3)c2)c(-c2cccc(O)c2)n1 | 28.2% (inactive)
Clc1ccccc1-c1nc2ccccc2[nH]1 | 82.8% (inactive)
CC(C)(C)n1cc(-c2ccnc(NCCNS(=O)(=O)c3ccc(C(F)(F)F)cc3)c2)c(-c2cccc(O)c2)n1 | 17.3% (inactive)
CC(=O)Oc1csc(N(C(C)=O)c2cc(C(=O)O)cc(C(=O)O)c2)n1 | 95% (inactive)
COc1ccncc1S(=O)(=O)NC(=O)Nc1ccc(Cl)c(Cl)c1 | 105% (inactive)
COc1ccc(C(=O)N2NC(=O)/C(=C/c3ccccc3F)N=C2c2ccccc2)cc1 | 91.2% (inactive)
CCOC(=O)CC(=O)OC | 91.5% (inactive)
CN1C=CN(Cc2ccc(-c3ccccn3)nc2)[CH-]1.CN1C=CN(Cc2ccc(-c3ccccn3)nc2)[CH-]1.[Au+3] | 9.07% (active)
COc1cccc(/C=C2\Oc3cc(OCCCN4CCCC4)ccc3C2=O)c1OC | 87% (inactive)
O=C1C(Cl)=C(Nc2ccccn2)C(=O)c2ccccc21 | 29.6% (inactive)
Cc1ccc2[nH]c(=O)c3c(c2c1)Oc1ncn2nc(-c4ccco4)nc2c1C3c1ccc(Cl)cc1 (centres undefined) | 86.7% (inactive)
